Assay outcomes as filed in PubChem BioAssay.
This is one part of a sample in which hits are shown more often than they occur.
FECH block – blocks human mitochondrial ferrochelatase activity; P22830; purified FECH, Ni-mesoporphyrin absorbance 550 nm; calls only at 10 µM (by protocol); actives 3.3% (n = 20,000); AID 1671448;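 active = enzyme reaction rate more than 3 SD below the solvent-only control wells on the same plate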;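 note: lower slope than DMSO wells means FECH inhibition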
Target sequence (P22830 whole entry, looked up): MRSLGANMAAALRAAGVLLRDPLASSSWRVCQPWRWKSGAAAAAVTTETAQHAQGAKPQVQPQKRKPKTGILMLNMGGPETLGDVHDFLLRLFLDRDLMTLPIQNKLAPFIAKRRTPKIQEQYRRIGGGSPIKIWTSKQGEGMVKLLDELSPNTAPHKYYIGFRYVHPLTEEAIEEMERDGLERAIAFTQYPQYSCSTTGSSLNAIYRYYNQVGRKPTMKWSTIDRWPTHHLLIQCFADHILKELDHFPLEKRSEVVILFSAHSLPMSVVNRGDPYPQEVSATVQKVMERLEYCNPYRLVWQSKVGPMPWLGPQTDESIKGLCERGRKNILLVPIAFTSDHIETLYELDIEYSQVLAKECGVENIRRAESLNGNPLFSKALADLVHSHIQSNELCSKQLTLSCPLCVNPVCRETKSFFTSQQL
Calls only.

COc1ccc(C(=O)Nc2cc(C)nn2-c2ncnc3c2cnn3-c2ccc(Cl)cc2)c(OC)c1 was read as FECH block inactive.
For Cc1cccc(C(=O)Nc2cccc(OCc3cc(=O)n4ccc(C)cc4n3)c2)c1 the results were FECH block inactive.
NS(=O)(=O)c1ccc(CCN[C@H]2CS(=O)(=O)C[C@@H]2S(=O)(=O)c2ccccc2)cc1 was read as FECH block inactive.
O=c1c(Nc2ccc(Cl)cc2)c(-c2ccc3c(c2)CCCC3)c1=O was read as FECH block inactive.
Screening Cc1ccccc1Nc1nc(N2CCCC(C)C2)nc2c1cnn2-c1ccccc1 (configuration not stated) returned FECH block inactive.
`COc1ccc(C(=O)Nc2nc3n(n2)C(c2c(F)cccc2Cl)C=C(c2ccccc2)N3)cc1` (configuration not stated) gave FECH block inactive.
`COc1ccc(S(=O)(=O)NCCNc2nc(C)nc3sccc23)cc1` gave FECH block inactive.
Cc1ccc(S(=O)(=O)N(Cc2nc3nc(C)cc(C)n3n2)c2ccccc2)cc1 was read as FECH block inactive.
CCc1ccc(-n2c(CN3CCN(S(=O)(=O)c4ccc(CC)cc4)CC3)nc3cccnc32)cc1 was read as FECH block active.
Screening COc1cccc(Nc2nc(N3CCN(C)CC3)nc3c2cnn3-c2ccccc2)c1 returned FECH block inactive.
`Cc1ccccc1NCc1nc2nc3c(c(=O)n2[nH]1)CCC3` gave FECH block active.
For Cc1ccc(N2C(=O)CCS2(=O)=O)cc1S(=O)(=O)N1CCN(c2ccccn2)CC1 the results were FECH block inactive.
For CCc1[nH]nc2c1C(c1ccccc1OCCCn1ccnc1)CC(=O)N2 (configuration not stated) the results were FECH block inactive.
`COc1ccc(NC(=O)CN2CCN(Cc3ccccc3Cl)S2(=O)=O)cc1Cl` gave FECH block inactive.
O=C(CCC(=O)N1CCc2cc(S(=O)(=O)NC3CCCCCC3)ccc21)N1CCCCCC1 was read as FECH block inactive.
For CCS(=O)(=O)N1CCN(c2cc(-c3cccc(OC)c3)ncn2)CC1 the results were FECH block inactive.
For CCCn1cnc2nc(CSc3ccccc3NC(=O)c3ccc(Cl)cc3)cc(=O)n21 the results were FECH block active.
Screening Cc1c(Cl)cccc1NC(=O)CN1CCN(Cc2ccc(F)cc2Cl)S1(=O)=O returned FECH block active.
CCOc1ccc(-c2cc(C(=O)Nc3ccc(S(N)(=O)=O)cc3)no2)cc1 was read as FECH block active.
Screening Cc1ccc(NC(=O)CSc2ncnc3nc(N(C)C)sc23)c(C)c1 returned FECH block inactive.
`O=C(NCCCN1CCN(C2CCCCC2)CC1)C1CCCN1c1nnc(N2CCCC2=O)s1` (configuration not stated) gave FECH block active.
Cn1nc(C(=O)NCc2ccccc2)c2c1CCN(C(=O)COc1ccc(Cl)cc1)C2 was read as FECH block inactive.
Screening OCCN1CCN(c2nc(Nc3ccc4c(c3)OCO4)c3cnn(-c4ccccc4)c3n2)CC1 returned FECH block inactive.
CCN(CCO)c1nc(Nc2cccc(OC)c2)c2cnn(-c3ccccc3)c2n1 was read as FECH block inactive.
For COc1cccc(-c2cc(N3CCN(S(=O)(=O)c4ccccc4C)CC3)ncn2)c1 the results were FECH block inactive.
Cn1c(=O)c2c(-c3ccc(C(C)(C)C)cc3)c(NCc3ccccc3)oc2n(C)c1=O was read as FECH block inactive.
`Cc1ccsc1[C@@H]1CCN(C(=O)CCC(=O)N2CCCCCC2)C[C@H]1O` gave FECH block inactive.
For CCCc1c(C)nc2ncnn2c1Sc1ccc(NS(=O)(=O)c2cc(OC)ccc2OC)cc1 the results were FECH block inactive.
Screening CCCN1C(=O)c2ccccc2CC1(C)C(=O)NC1CCC(C)CC1 (configuration not stated) returned FECH block inactive.
For O=C(NCc1ccccc1Cn1cccn1)c1cn[nH]n1 the results were FECH block inactive.
Cc1ccc(C)c(S(=O)(=O)NCc2nc3cccnc3n2C2CCCCC2)c1 was read as FECH block inactive.
Screening CCOc1ccccc1-c1nc(CSc2nc3c(c(=O)[nH]2)CCCC3)c(C)o1 returned FECH block inactive.
Cc1ccc(C)c(CN2CCCN(CC(=O)Nc3ccc(C)c(F)c3)S2(=O)=O)c1 was read as FECH block inactive.
`COc1cccc(NC(=O)N2CCC(n3cnc4cccnc43)CC2)c1` gave FECH block active.
Screening NS(=O)(=O)c1ccc(NC(=O)c2cc(-c3ccc4c(c3)OCCO4)on2)cc1 returned FECH block inactive.
Cc1ccc(CN2CCCN(CC(=O)NCc3ccccc3Cl)S2(=O)=O)cc1 was read as FECH block active.
Screening Clc1ccc(-c2cncnc2)cc1Cl returned FECH block inactive.
